Assay results taken from PubChem BioAssay (NCATS).
Inconclusive results are not listed. Unmarked numbers belong to inactive results. The source made the active and inactive calls. Calls follow the shape of the dose curve; as a rule, active = well fitted activation curve with a large enough effect; inconclusive = small, poorly fitted or top-dose-only effect; inactive = no such curve, though single readings can be large or run the other way.
Potency is read from the fitted curve at half-maximal effect.

What follows are compounds tested against Cellular tumor antigen p53 (Homo sapiens) (UniProt P04637) (assay: Primary qHTS for small molecule compounds that upregulate eGFP-tagged delta133p53alpha (in N-terminal) cells. (AID 2060322; also: nearly all actives have a fitted effect of over 75% in size;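 as to activation: series mostly up to about 56 µM; 0% = DMSO vehicle and 100% = reference activator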)). Settings: NCI-H358 eGFP-delta133p53alpha fluorescence, 24 h; activation: stronger effect = higher value.
Chain of Cellular tumor antigen p53 (Homo sapiens) (P04637 whole entry, looked up): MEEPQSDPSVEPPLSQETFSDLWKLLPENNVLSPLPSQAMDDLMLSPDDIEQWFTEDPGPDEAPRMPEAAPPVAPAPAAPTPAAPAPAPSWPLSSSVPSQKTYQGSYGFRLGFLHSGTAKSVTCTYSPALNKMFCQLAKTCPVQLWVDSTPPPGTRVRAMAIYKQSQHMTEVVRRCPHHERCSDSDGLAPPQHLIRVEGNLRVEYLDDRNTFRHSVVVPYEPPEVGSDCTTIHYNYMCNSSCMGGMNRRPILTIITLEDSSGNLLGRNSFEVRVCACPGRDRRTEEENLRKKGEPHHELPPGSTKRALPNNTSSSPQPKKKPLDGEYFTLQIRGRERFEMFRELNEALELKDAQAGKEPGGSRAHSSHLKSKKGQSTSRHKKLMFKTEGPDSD
Outline: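 NCI-H358 cells pre-induced 24 h with 10 ng/ml doxycycline to express N-terminal eGFP-delta133p53alpha, then dosed 24 h at 37C without doxycycline; fixed, Hoechst-stained, GFP intensity by laser scanning cytometry, normalized to DMSO (0%) and 57.5 uM 5-azacytidine (100%).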
With `COc1cc(C)c(Cc2cnc(N)nc2N)cc1OC` the activation was -6.69%.
Compound `CC(=O)N(c1onc(C)c1C)S(=O)(=O)c1ccc(N)cc1` has an activation of -0.565%.
`CCOC(=O)NNc1nncc2ccccc12` showed an activation of 20.1%.
`COc1ccccc1OC(=O)Oc1ccccc1OC` was tested, and the activation was 6.69%.
`CCOc1ccc(Cc2nccc3cc(OCC)c(OCC)cc23)cc1OCC` was tested, and the activation was -22.6%.
Work on `CNc1nc(-c2ccc3c(N)n[nH]c3c2)cc(N2C[C@@H](C(=O)NC3CCCCC3)CC[C@@H]2C)n1` yielded an activation of -21.3%.
`CC(C)Cc1ccc(CC(=O)O)cc1` was tested, and the activation was -36.8%.
With `CCCCC(CC)CN=C(N)NC(N)=NCCCCCCN=C(N)NC(N)=NCC(CC)CCCC` (stereo unspecified) the Potency was 13.8 µM (active).
Work on `COc1cc(-c2ccc(=O)[nH]n2)ccc1OC(F)F` yielded an activation of 2.51%.
For `CC(CN(C)C)C(C)(O)Cc1ccc(Cl)cc1` (stereo unspecified), the activation was 21.8%.
`Cn1c(=O)c2[nH]c(Br)nc2n(C)c1=O` gave an activation of -3.95%.
`CC(O)CCCCn1c(=O)c2c(ncn2C)n(C)c1=O` (stereo unspecified) gave an activation of -16.4%.
With `O=C(NCc1ccccc1)[C@H](Cc1ccccc1)NC(=O)[C@@H]1O[C@@H]1C(=O)NCCc1ccc(O)cc1` the activation was 16.6%.
With `COc1cc2c(NC3CCN(C)CC3)nc(N3CCCN(C)CC3)nc2cc1OCc1ccccc1` the activation was 30.2%.
With `O=C1c2c(O)cc(O)cc2O[C@H](c2cc(O)c(O)c(O)c2)[C@H]1O` the activation was -0.847%.
`CC1(C)[C@@H]2CC[C@@]1(C)C(=O)C2` gave an activation of -0.837%.
For `Nc1ccc(C(=O)Nc2ccccc2N)cc1`, the activation was -7.53%.
In the case of `CC[C@H]1OC(=O)[C@H](C)[C@@H](O[C@H]2C[C@@](C)(OC)[C@@H](O)[C@H](C)O2)[C@H](C)[C@@H](O[C@@H]2O[C@H](C)C[C@H](N(C)C)[C@@H]2O)[C@](C)(OC)C[C@@H](C)C(=O)[C@H](C)[C@@H](O)[C@]1(C)O`, the activation is reported as -25.1%.
Work on `O=C(C=Cc1c(C(=O)O)[nH]c2cc(Cl)cc(Cl)c12)Nc1ccccc1` yielded an activation of 33.2%.
`O=C1c2ccccc2C(=O)c2c1ccc(O)c2O` gave an activation of -14.2%.
For `FC(F)(F)c1ccc(C=Cc2nc(COc3ccc(CCCCn4ccnn4)cc3)co2)cc1`, the Potency was 24.3 µM (active).
